Test results taken from PubChem BioAssay.
Where “and” joins values, the source holds several entries; their conditions need not be identical. Equal values may be shown once. Peptide text beside a SMILES is read from it. * marks the point of attachment. CH2Cl = ClC*

Assay: viability loss with induced miR-34 in A549 – imaging, A549 dox-inducible miR-34, nuclei and caspase counts, primary screen (AID 1347080); also: test concentration not given here
Details: A549 miR-34 inducible, Hoechst nuclei count, 48 h; measured here: total cells without miR-34 induction

Compound	cell count
CCCCC/C=C\C/C=C\C/C=C\C/C=C\CCCC(=O)OCCN	5820
CCCCCCCC/C=C\CCCCCCCC(=O)Nc1ccccc1	5950
Cc1cc(C(C#N)c2ccc(Cl)cc2)c(Cl)cc1NC(=O)c1cc(I)cc(I)c1O (stereo unspecified)	8560 and 8730 and 10400
CCCCC/C=C\C/C=C\C/C=C\C/C=C\CCCC(=O)N[C@@H](C)CO	5940
N[C@H]1C[C@@H]1c1ccccc1	9180 and 10500
C=C1[C@@H](C)[C@H]2[C@H](Cc3ccccc3)NC(=O)[C@]23OC(=O)/C=C/[C@H](O)CCC[C@@H](C)C/C=C/[C@H]3[C@@H]1O	1060
CCCCC/C=C\C/C=C\C/C=C\C/C=C\CCCC(=O)N(C)C	5780
COc1cc(CNC(=O)CCCCCCC(C)C)c(I)cc1O	5600
CCCCCC(/C=C/C=O)OO (stereo unspecified)	5860
CCCCC/C=C\C/C=C\C/C=C\C/C=C\CCCC(=O)NCCCC(=O)O	5760
N#CC(C#N)=NNc1ccc(OC(F)(F)F)cc1	1130
CCNC(=O)[C@H]1O[C@@H](n2cnc3c(N)ncnc32)[C@@H](O)C1O (stereo partly specified)	6360
C=C1[C@@H](O)[C@@H]2O[C@@]3(CCC2O[C@@H]1[C@@H](O)C[C@H](C)C1O[C@@]2(CCCCO2)CC[C@H]1C)CC[C@H](/C=C/[C@@H](C)[C@@H]1CC(C)=C[C@@]2(O[C@H](C[C@@](C)(O)C(=O)O)CC[C@H]2O)O1)O3 (stereo partly specified)	472
C/C1=C/C(=O)O[C@@H]2C[C@@H](CC[C@H](C)/C=C\CC1)O[C@@](O)([C@@H]1CSC(=O)N1)C2	888
CCCCCCCCCCCCCCCC(=O)OC[C@H](COP(=O)([O-])OCC[N+](C)(C)C)OC(=O)CCCC=O	5690
C=C(C)[C@@H]1CCC(C)=C[C@H]1c1c(OC)cc(CCCCC)cc1OC	6160
CCCC[C@@H](C)[C@@H](OC(=O)C[C@@H](CC(=O)O)C(=O)O)[C@H](C[C@@H](C)C[C@H](O)CCCC[C@@H](O)C[C@H](O)[C@H](C)N)OC(=O)C[C@H](CC(=O)O)C(=O)O	6060
CCCCC/C=C\C/C=C\C/C=C\C/C=C\CCCC(=O)N[C@H](C)COP(=O)(O)O	5460

Compound	cell count
CCCCC/C=C\C/C=C\C/C=C\C/C=C\CCCC(=O)Nc1ccc([N+](=O)[O-])cc1	5630
Clc1ccc(C2CC3CCC2N3)cn1 (stereo unspecified)	6360
C[C@H](N)C(=O)N[C@@H](C)C(=O)N[C@@H](Cc1ccccc1)C(=O)CCl (H-Ala-Ala-Phe-CH2Cl)	3680
CCCC(=O)N[C@H]1CCOC1=O	6650
COC[C@H]1OC(=O)c2coc3c2[C@@]1(C)C1=C(C3=O)[C@@H]2CCC(=O)[C@@]2(C)C[C@H]1OC(C)=O	1560
CCCCC/C=C\C/C=C\C/C=C\C/C=C\CCCC(=O)NCCS(=O)(=O)O	5730
CC1OC(O[C@H]2C[C@@H](O)[C@]3(CO)[C@H]4[C@H](O)C[C@]5(C)[C@@H](C6=CC(=O)OC6)CC[C@]5(O)[C@@H]4CC[C@]3(O)C2)C(O)C(O)C1O (stereo partly specified)	356
CNCCCCCCN(C)N(O)N=O	6050
C[C@H](CCC(=O)O)C[C@H](C)C[C@H](C)C(=O)/C=C(\O)[C@H](C)C[C@H](C)C/C=C/[C@@H](C)[C@@H](O)[C@@H](C)[C@@H](O)C[C@@H]1CC[C@@](C)([C@H]2CC[C@@](C)([C@@H](C)O)O2)O1	914
CCCCC/C=C\C/C=C\C/C=C\C/C=C\CCCC(=O)O[C@H](COC(=O)CCCCCCCCCCCCCCCCC)COP(=O)([O-])OCC[N+](C)(C)C	5650
CC(C)(O)[C@H]1O[C@H]2CC[C@@]3(C)[C@@](O)(CC[C@H]4Cc5c([nH]c6ccccc56)[C@@]43C)C2=CC1=O	3460
COC(C/C=C/C=C/CC/C=C\CC(C)/C=C\C(=C/C(=O)O)CC(=O)O)/C(C)=C\C=C(/C)C(=O)O (stereo unspecified)	5870
CCCCCC(=O)N[C@H]1CCOC1=O	6120
CCCCCCC(C)(C)c1cc(OC)c2c(c1)OC(C)(C)[C@@H]1CC=C(C)C[C@@H]21	6400
CCCCC/C=C\C/C=C\C/C=C\C/C=C\CCCC(=O)NCc1ccoc1	5790
CCOC(=O)CN1C(=O)CC(C[C@@H](O)C2C[C@@H](C)C[C@H](C)C2=O)CC1=O (stereo partly specified)	4910
CC1(O)C[C@@]23C[C@@H](O)[C@@]4(O)[C@@H](C[C@H](O)C4(C)C)[C@](C)(O)[C@@H]2CCC1[C@H]3O (stereo partly specified)	6440
CO/C1=C\C(C)=C\[C@@H](C)[C@@H](O)[C@@H](C)C/C(C)=C/C=C/[C@H](OC)[C@@H]([C@@H](C)[C@@H](O)[C@H](C)[C@@]2(O)C[C@@H](O)[C@H](C)[C@@H](C(C)C)O2)OC1=O	2860
